A number with no mark means an inactive call. Records with an inconclusive call do not appear. The source made the active and inactive calls. Unless noted, calls come from the whole dose curve; as a rule, active = well fitted curve in either direction with a large enough effect (not every such curve was filed as active); inconclusive = small, poorly fitted or top-dose-only effect, or another doubt; inactive = flat fitted curve, though single readings scatter.

Data on 7 compounds can be found in PubChem BioAssay (NCATS).

Assay [1] concerns the target Lysosomal acid glucosylceramidase (Homo sapiens) (UniProt P04062). The assay can be described thus: Glucocerebrosidase-p2 (AID 348; in the data active = potency below about 10 µM; note: potency is the fitted concentration of half-maximal effect). The following applies: purified GBA, blue fluorogenic substrate, 40 min. An outline of the steps: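 Compounds titrated from 0.6 nM upwards against 0.2 nM enzyme in pH 5.9 citric acid/KH2PO4, taurocholate, tween-20; blue fluorogenic substrate 80 uM, 40 min room temperature, stopped and read Ex 365/Em 440 for AC50.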

A short description of assay [2]: AP1 Signaling Pathway (AID 357).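 Note: ME-180 reporter cells stimulated with EGF at its EC50 level; % is set by controls: 0 for no effect and ±100 for the full control effect.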 The following applies: ME-180 AP-1-bla reporter, EGF-induced, beta-lactamase ratio, 5 h; at 7.69 µM (top of the series) unless noted. Summed up: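 Modulation of EGF-driven AP-1 transcription was assessed with a beta-lactamase reporter in ME-180 cells. Compound and EC50 EGF were co-incubated 5 hours at 37 °C before 2.5-hour CCF4 loading at room temperature and dual-emission reading.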

In assay [3] the target is Cytochrome P450 1A2 (Homo sapiens) (UniProt P05177). The assay is described as follows: p450-cyp1a2 (AID 410; calls by dose curve; note: potency is the fitted concentration of half-maximal effect). The following applies: recombinant CYP1A2, luciferin-ME demethylation, luminescence; series mostly up to 11.4 µM. Summed up: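 Luminescent readout of luciferin formed from Luciferin-ME by human CYP1A2; data normalized against complete inhibition by 57 uM furafylline. Enzyme 20nM, substrate 100uM at Km, 100mM KPO4 buffer, 60 min reaction at room temperature.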
Chain of Cytochrome P450 1A2 (Homo sapiens) (P05177 whole entry, looked up): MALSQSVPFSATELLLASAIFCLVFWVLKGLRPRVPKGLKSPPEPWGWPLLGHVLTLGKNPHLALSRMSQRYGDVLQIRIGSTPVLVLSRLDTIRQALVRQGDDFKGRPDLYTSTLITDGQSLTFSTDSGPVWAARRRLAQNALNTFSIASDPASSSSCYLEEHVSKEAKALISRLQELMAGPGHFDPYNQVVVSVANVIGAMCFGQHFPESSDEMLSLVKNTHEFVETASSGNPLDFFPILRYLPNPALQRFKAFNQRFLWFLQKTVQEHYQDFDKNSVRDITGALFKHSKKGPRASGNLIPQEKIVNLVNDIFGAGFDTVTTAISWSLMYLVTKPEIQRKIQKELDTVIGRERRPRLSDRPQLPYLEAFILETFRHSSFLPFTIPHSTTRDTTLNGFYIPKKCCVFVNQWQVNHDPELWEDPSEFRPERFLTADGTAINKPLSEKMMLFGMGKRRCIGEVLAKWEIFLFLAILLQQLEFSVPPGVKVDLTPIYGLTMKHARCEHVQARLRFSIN

Assay [4] in a line: NFAT Signaling Pathway (AID 444).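 Note: carbachol stimulus at about its EC50 of 1 µM final; % is set by controls: 0 for no effect and ±100 for the full control effect.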 The following applies: Jurkat NFAT-bla M1, carbachol, beta-lactamase ratio, 5 h; at 7.69 µM (top of the series) unless noted. Summed up: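 Jurkat cells carrying an NFAT-driven β-lactamase reporter and co-transfected muscarinic M1 receptor were treated with compound plus carbachol (1 uM final, an EC50 level) for 5 h at 37 °C. CCF4 loading followed for 1 h at RT; 460/530 nm ratio gave %activity.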

Assay [5] is described as follows: Stat Signaling Pathway (AID 446).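 Note: ME-180 cervical cancer cells given 40 pM IL-6 alongside compound; SIE-controlled beta-lactamase reporter measured as 460/530 nm FRET emission ratio; % is set by controls: 0 for no effect and ±100 for the full control effect.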 The following applies: ME-180 SIE beta-lactamase reporter, IL-6 stimulated, 5 h; at 7.69 µM (top of the series) unless noted. Summed up:
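ME-180 cells carrying a SIE-driven beta-lactamase reporter are stimulated with 40 pM IL-6 for 5 h at 37C in the presence of compound. The 460/530 nm FRET substrate ratio is read after 2.5 h at RT. Data are normalised to 300 pM IL-6 and to 125 nM JAK inhibitor controls.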

For assay [6], the target named is Glucocorticoid receptor (Homo sapiens) (UniProt P04150). The assay can be described thus: GR-GFP Redistribution (AID 450;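 active = compounds whose dose series gives a full or clear partial fitted curve of increased nuclear translocation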; note: potency is the fitted concentration of half-maximal effect). The following applies: U2OS GR-GFP nuclear translocation, laser cytometry, 2 h.
Chain of Glucocorticoid receptor (Homo sapiens) (P04150 whole entry, looked up): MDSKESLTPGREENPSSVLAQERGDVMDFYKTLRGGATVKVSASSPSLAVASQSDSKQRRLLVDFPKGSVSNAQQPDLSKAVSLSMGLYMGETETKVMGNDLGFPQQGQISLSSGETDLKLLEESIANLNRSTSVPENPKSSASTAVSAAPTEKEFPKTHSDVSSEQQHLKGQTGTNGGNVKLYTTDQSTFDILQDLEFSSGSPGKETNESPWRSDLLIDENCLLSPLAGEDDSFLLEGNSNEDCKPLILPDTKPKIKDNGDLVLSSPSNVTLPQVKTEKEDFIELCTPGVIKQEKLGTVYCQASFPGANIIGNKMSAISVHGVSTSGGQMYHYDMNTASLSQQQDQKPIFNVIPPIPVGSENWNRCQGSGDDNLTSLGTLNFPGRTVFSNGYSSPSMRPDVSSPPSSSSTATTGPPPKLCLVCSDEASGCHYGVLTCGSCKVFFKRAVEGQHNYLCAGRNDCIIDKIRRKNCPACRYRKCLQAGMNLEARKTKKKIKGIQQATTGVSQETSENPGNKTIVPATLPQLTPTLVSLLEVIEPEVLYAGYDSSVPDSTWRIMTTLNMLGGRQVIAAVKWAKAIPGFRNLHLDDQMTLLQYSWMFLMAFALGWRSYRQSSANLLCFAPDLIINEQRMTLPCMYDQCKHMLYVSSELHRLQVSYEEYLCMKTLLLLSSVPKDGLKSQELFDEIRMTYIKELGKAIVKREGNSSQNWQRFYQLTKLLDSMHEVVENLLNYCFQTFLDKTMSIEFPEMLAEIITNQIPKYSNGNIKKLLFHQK
Assay [7] shares this target. The assay is described as follows: GR-EFC Redistribution (AID 451; calls by dose curve; note: potency is the fitted concentration of half-maximal effect). The following applies: CHO-K1 GR-EFC translocation, beta-gal luminescence, 2 h. An outline of the steps:
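CHO-K1 cells stably expressing nuclear-localized β-gal enzyme acceptor and GR fused C-terminally to the enzyme donor fragment; ligand-driven nuclear translocation restores β-gal by complementation. Compounds titrated up to 46 uM final, 2 h at 37 °C; luminescence read.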

For assay [8], the target named is Mitogen-activated protein kinase 10 (Mus musculus) (UniProt Q61831). The assay is described as follows: JNK3 AlphaScreen Assay (AID 530).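 Note: kinase came from lysate of stimulated human HepG2 cells; signal reports phosphorylation of biotinylated GST-cJun 1-79 at Ser73 with 10 µM ATP; % is set by controls: 0 for no effect and ±100 for the full control effect.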 The following applies: JNK3 lysate, c-Jun phosphorylation; series mostly up to 11.4 µM. An outline of the steps:
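Inhibitors reduce antibody binding to phosphorylated biotin-cJun, lowering AlphaScreen luminescence. Lysates from HepG2 cells pre-activated by IL-1beta plus TNF-alpha supplied JNK3; compounds were titrated.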

The target of assay [9] is 3',5'-cyclic-AMP phosphodiesterase 4B (Homo sapiens) (UniProt Q07343). The assay can be described thus: qHTS Assay for Inhibitors of PDE-IV (AID 607; active = well fitted activation curve with a large enough effect in the main read-out, with a control signal flat, not every such curve was filed as active; note: % of control where 0% means no effect). The following applies: HEK293 ACTOne CNG channel cells, membrane potential fluorescence; series mostly up to 22.9 µM. Summed up: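 HEK293 ACTOne cells with CNG channel (1000/well), endogenous PDE4; membrane potential dye, compounds up to 22.9 uM final. Fluorescence Ex 535/Em 590; RO 20-1724 (100 uM final) as reference.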
Chain of 3',5'-cyclic-AMP phosphodiesterase 4B (Homo sapiens) (Q07343 whole entry, looked up): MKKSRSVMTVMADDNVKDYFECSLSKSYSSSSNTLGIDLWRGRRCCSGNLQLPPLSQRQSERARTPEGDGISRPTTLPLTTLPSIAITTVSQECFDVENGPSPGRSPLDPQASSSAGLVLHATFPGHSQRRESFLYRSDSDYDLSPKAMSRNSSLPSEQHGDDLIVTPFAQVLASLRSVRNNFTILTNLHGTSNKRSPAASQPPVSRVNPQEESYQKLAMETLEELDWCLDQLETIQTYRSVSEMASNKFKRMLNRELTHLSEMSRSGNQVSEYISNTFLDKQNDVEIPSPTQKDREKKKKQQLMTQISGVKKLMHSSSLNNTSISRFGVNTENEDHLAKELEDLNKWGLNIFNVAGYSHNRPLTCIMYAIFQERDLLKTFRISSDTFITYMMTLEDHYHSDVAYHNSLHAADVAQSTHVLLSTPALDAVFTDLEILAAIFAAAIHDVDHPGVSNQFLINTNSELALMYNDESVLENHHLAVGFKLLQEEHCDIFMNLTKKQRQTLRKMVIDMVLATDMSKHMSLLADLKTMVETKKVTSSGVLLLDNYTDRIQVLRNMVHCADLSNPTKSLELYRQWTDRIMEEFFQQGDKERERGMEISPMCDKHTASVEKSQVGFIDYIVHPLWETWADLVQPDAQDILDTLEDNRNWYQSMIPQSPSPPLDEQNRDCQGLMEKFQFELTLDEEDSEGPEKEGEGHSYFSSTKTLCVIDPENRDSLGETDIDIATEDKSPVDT
(In qHTS, concentration-response curves come from the screen itself.)

Assay [10] in a line: qHTS Assay for Identification of Small Molecule Agonists for Hypoxia Response Element Signaling Pathway (AID 914; active = well fitted activation curve with a large enough effect in the signal ratio, with a control signal flat, not every such curve was filed as active; the % refers to the signal ratio; note: % of control where 0% means no effect). The following applies: ME-180 (cervical carcinoma) HRE-bla reporter, beta-lactamase ratio, CoCl2, 17 h; activation: hits give high values. Summed up: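 Compounds in a titration series were added to ME-180 reporter cells alongside an EC50 level of CoCl2. After 17 hours, beta-lactamase activity was read as the 460nm/530nm emission ratio of CCF4, giving AC50 values.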

Chain of Lysosomal acid glucosylceramidase (Homo sapiens) (P04062 whole entry, looked up): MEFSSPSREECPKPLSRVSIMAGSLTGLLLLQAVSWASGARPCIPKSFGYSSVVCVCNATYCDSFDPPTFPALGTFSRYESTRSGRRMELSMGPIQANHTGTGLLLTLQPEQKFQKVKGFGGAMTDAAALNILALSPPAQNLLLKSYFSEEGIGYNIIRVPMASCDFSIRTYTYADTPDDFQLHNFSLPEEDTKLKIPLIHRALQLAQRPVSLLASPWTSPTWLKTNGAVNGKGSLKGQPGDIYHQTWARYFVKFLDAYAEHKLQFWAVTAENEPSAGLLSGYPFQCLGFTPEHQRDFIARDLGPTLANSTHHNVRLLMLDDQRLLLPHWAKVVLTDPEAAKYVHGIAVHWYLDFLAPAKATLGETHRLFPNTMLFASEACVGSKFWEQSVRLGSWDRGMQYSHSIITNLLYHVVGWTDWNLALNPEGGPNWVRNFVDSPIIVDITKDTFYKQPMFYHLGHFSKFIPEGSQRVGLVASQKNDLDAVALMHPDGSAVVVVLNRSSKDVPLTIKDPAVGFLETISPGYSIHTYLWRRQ

Turning to `O=C(O)[C@H]([C@H]1NCCS1)N1Cc2ccccc2C1`, the Potency in [1] was above 11.4 µM; in [6], above 46 µM; in assay [7], above 9.22 µM. In addition, the activity change, negative = inhibition is 11% in [2], -13.4% [at 2.29 µM] in assay [3] and 5.16% in assay [4]. In addition, the activity, negative = inhibition in [5] was 2.46%. In addition, the Potency entry in assay [8] and in [9] was “inactive” each time. The activation in assay [10] was 13.9%.

On to `C[C@@]1(C(=O)O)CCC[C@@H]1C(=O)O`, for which the Potency in assay [1] is above 11.4 µM; in assay [6], above 46 µM; in [7] it was above 9.22 µM. Further, the activity change, negative = inhibition in assay [2] was 8.46%; in assay [3], -9.8% [at 2.29 µM]; in assay [4] it was 5.02%. Further, the activity, negative = inhibition in [5] is 2.41%. In addition, the Potency result in assay [8] and in [9] was “inactive” each time. For the same compound, the activation in assay [10] was 4.07%.

`O=[N+]([O-])c1ccc2c(c1)S(=O)c1ccccc1-2` (stereo unspecified): the Potency is above 11.4 µM in [1], 0.2 µM (active) in assay [3], above 46 µM in [6] and above 9.22 µM in assay [7]. For the same compound, the activity change, negative = inhibition in [2] was 11.5%; in assay [4], 10.5%. Also, the activity, negative = inhibition in [5] was -13.7%. The Potency result in assay [8] and in [9] was “inactive” throughout. Moreover, in assay [10], the activation was -10.8%.

Consider `COC(=O)[C@]1(C)CCC(c2ccc(C)cc2)=C(CC(=O)O)C1`, for which the Potency is above 11.4 µM in assay [1], above 46 µM in assay [6] and above 9.22 µM in assay [7]. In addition, the activity change, negative = inhibition is -2.42% in [2], -8.4% [at 2.29 µM] in assay [3] and -1.89% in assay [4]. In assay [5], the activity, negative = inhibition is 2.79%. The Potency entry in assay [8] and in assay [9] was “inactive” each time. For the same compound, in assay [10], the activation was 4.66%.

For the compound `O=C(O)c1cccc2cccc(-c3cccc4cccc(C(=O)O)c34)c12`, the Potency was above 11.4 µM in assay [1], above 46 µM in [6] and above 9.22 µM in assay [7]. Besides, the activity change, negative = inhibition in [2] was 4.88%; in assay [3], -12.3% [at 2.29 µM]; in assay [4], 10.7%. For the same compound, in assay [5], the activity, negative = inhibition is 6.14%. Besides, in assay [9], the Potency entry is “inactive”.

`O=S(=O)(O)c1ccc(-c2nnc(-c3ccccn3)nc2-c2ccc(S(=O)(=O)O)o2)o1`: the figures for the Potency in [1], in assay [6] and in [7] were above 11.4 µM, above 46 µM and above 9.22 µM, respectively. The activity change, negative = inhibition is 4.23% in [2] and 3.88% in [4]. For the same compound, the Potency entry in [3], in assay [8] and in assay [9] was “inactive” in each case. In addition, the activity, negative = inhibition in assay [5] is 2.53%. The activation in assay [10] was 8.26%.

In the case of `CN(CCO)Cc1ncccc1O`, the Potency is above 11.4 µM in assay [1], above 46 µM in [6] and above 9.22 µM in assay [7]. Besides, the activity change, negative = inhibition in assay [2] was -2.61%; in assay [3] it was -10% [at 2.29 µM]; in [4], 14.9%. The activity, negative = inhibition in assay [5] was 12.9%. For the same compound, the Potency entry in assay [9] was “inactive”.
